These results are taken from PubChem BioAssay AID463173 (ICCB-Longwood Screening Facility, Harvard Medical School, 2010).

Hit rate of the full screen: of about 52,000 compounds, about 4,300 (8.3%) were called active. The sample holds actives, similar compounds and a random draw of the others, so the mix is not that of the screen. Unmarked numbers belong to inactive results. No stated cut-off is given here; in the data, active means survival mostly below about 52% (no sharp cut-off); inactive means mostly above about 56%.

This assay concerns DeltatarO mutant. Briefly: growth inhibition of S. aureus wild type versus tarO mutant, primary screen, teichoic acid synthesis inhibitors, RN4220, OD600 (AID 463173). The note with it: OD600, 18 h, stronger effect = lower value, screened at 18.75 µg/mL (by protocol).
Regarding `CCOc1ccc(-c2nonc2NC(=O)c2ccccc2C)cc1`, the survival was 107%.
Regarding `CCc1c(C)sc2c1CCN(C(=O)Nc1cc(C)cc(C)c1)C2c1ccccc1` (stereo not drawn), the survival was 55%.
As to `CCc1nn(CCCC(=O)NCc2ccc(OC)c(OC)c2)c(=O)c2cc3occc3n12`, the survival is 79%.
As for `Cc1ccc2c(c1)c1c3n2CCN(C(=O)Cn2c(-c4ccccc4)noc2=O)C3CCC1` (stereo not drawn), the survival was 90%.
Regarding `CCOc1ccc(NC(=O)CCNS(=O)(=O)c2cccs2)cc1`, the survival is 51%.
The same measure for `Cc1nc2nc(NC(=O)C(C)(C)C)[nH]n2c(=O)c1Cc1ccccc1`: 112%; for `CSc1cccc(NC(=O)C2CCCN(S(=O)(=O)c3ccc4c(c3)CCCN4C(C)=O)C2)c1` (stereo not drawn): 71%; for `O=C(CSc1nc2c([nH]c3ccccc32)c(=O)n1-c1cccc(C(F)(F)F)c1)N1CCCC1`: 71%.
For the molecule `COc1ccc(S(=O)(=O)N(CCc2ccccc2)CC(=O)NCc2ccccc2)cc1OC`, the survival was 62%.
With `O=C(c1cc2ccccc2oc1=O)N1CCN(c2ccc(Cl)cc2)CC1`, the survival is 66%.
As for `Cc1cccc(N2CCN(C(=O)C3CCN(c4ncnc5c4nc4n5CCCCC4)CC3)CC2C)c1` (stereo not drawn), the survival was 6% (active).
With `Cc1c(C(=O)N(C)C)sc2c1c(=O)n(-c1ccc(Cl)c(Cl)c1)c(=O)n2CC(=O)Nc1ccc(Br)cc1F`, the survival is 144%.
As for `Cc1nn(C)c2c1c(C(F)(F)F)cc(=O)n2CC(=O)NCCC(C)C`, the survival is 95%.
As to `COc1cc(OC)cc(C(=O)Nc2ccc(-c3nc4ccccc4s3)c(C)c2)c1`, the survival was 117%.
As to `CCOC(=O)c1c(C)sc(-c2c(-c3ccc4c(c3)OCCO4)[nH]c3c2c(=O)n(C)c(=O)n3C)c1O`, the survival is 128%.
Take `Cc1ccccc1-c1nc(CS(=O)(=O)CC(=O)Nc2c(C)cccc2C)c(C)o1`: the survival was 92%.
`Cc1nc(-c2cccc(S(=O)(=O)N3CCC(C(=O)NCc4ccccc4)CC3)c2)no1`: the survival was 109%.
With `Cc1ccc(NC(=O)CN2C(=O)COc3ccc(S(=O)(=O)N4CCOCC4)cc32)cc1N(C)C`, the survival was 99%.
Turning to `O=S(=O)(c1ccc2ccccc2c1)n1nc(-c2ccco2)nc1NCc1ccc(F)cc1`, the survival is 106%.
Regarding `Cc1cc2nc(-c3cccc(NC(=O)COc4ccc(C(C)C)cc4)c3)oc2cc1C`, the survival was 50%.
With `O=C(COc1ccccc1)Nc1nnc(S(=O)(=O)N2CCCC2)s1`, the survival was 39% (active).
As to `Cc1ccc(/C=C/c2onc(C)c2S(=O)(=O)N2CCC(C(=O)NCc3ccc(Cl)cc3)CC2)cc1`, the survival was 93%.
On to `COc1ccc(NC(=O)Nc2nnc(N3CCCCCC3)s2)cc1`, for which the survival was 72%.
The same measure for `O=C(Cn1c2ncccc2c(=O)n1-c1ccccc1)Nc1cccc(C(F)(F)F)c1`: 67%; for `Cc1ccc2c(CC(=O)Nc3c(C(=O)c4ccc(C)c(F)c4)oc4ccccc34)coc2c1`: 96%; for `CCOc1ccc(NC(=O)Cn2cc(C(=O)c3ccco3)c3ccccc32)cc1`: 63%.
Take `COC(=O)c1cc(OC)c(OC)cc1NC(=O)c1ccc2c(c1)CCN2S(C)(=O)=O`: the survival was 37% (active).
For `CCC(=O)N1CCc2cc(S(=O)(=O)NC(CC(C)C)C(=O)NCc3cccc(OC)c3)ccc21` (stereo not drawn), the survival was 73%.
On to `COc1ccc(NS(=O)(=O)c2ccc(NS(=O)(=O)c3ccc4c(c3)OCCO4)cc2)cc1`, for which the survival is 116%.
The value for `Cc1ccc(CNC(=O)c2cc3c(=O)n4cccc(C)c4nc3s2)cc1` was 54% (active).
Consider `COc1cccc(-c2ccc3c(N)c(C(=O)c4ccc(F)cc4)sc3n2)c1`, for which the survival is 17% (active).
For `COc1ccc(C(=O)Nc2cccc(OCc3cc(=O)n4c5c(sc4n3)CCCC5)c2)cc1OC`, the survival was 53%.
The same measure for `COc1cccc(C2=NS(=O)(=O)N(C)C(C(=O)Nc3cccc(O)c3)=C2)c1`: 70%; for `COC(=O)c1cccc(CN2C(=O)SC(Nc3ccc(Br)cc3)C2=O)c1` (stereo not drawn): 23% (active); for `O=C(NCc1cccc(Cl)c1)c1c2c(nc3ccccc13)C(=O)N(C1CCCCC1)C2`: 144%.
The same measure for `O=C(COc1ccc(F)cc1)Nc1ccc2nc(SCC(=O)N3CCCC3)sc2c1`: 91%; for `CCc1ccc(CNC(=O)COc2cc(=O)n(CC)c3ccccc23)cc1`: 55%; for `CCS(=O)(=O)c1oc(-c2ccc(F)cc2)nc1S(=O)(=O)c1ccc(Br)cc1`: -5% (active).
With `COC(=O)C(C)Sc1ncnc2c1c(-c1ccccc1)cn2-c1ccc(F)cc1` (stereo not drawn), the survival is 76%.
As for `Cc1ccc(NC(=O)c2ccc(CNS(=O)(=O)c3ccc4c(c3)C(C)(C)C(=O)N4C)cc2)cc1C`, the survival was 62%.
Consider `O=C(c1ccco1)N1CCN(c2c3c(nc4cc(-c5cccc(F)c5)nn24)CCCC3)CC1`, for which the survival was 70%.
For the molecule `COC(=O)c1ccc(C(=O)OC)c(NC(=O)c2cc3nc(-c4ccc(C)cc4)cc(C(F)(F)F)n3n2)c1`, the survival was 83%.
As to `Cc1cccc(NC(=O)CSc2nc3c(c(=O)[nH]2)CN(Cc2ccc4c(c2)OCO4)CC3)c1C`, the survival was 78%.
With `COc1ccc(-c2nc3ccccc3o2)cc1NC(=O)COc1c(C)cc(Cl)cc1Cl`, the survival was 67%.
As to `CCOc1ccc(Nc2c(S(=O)(=O)c3ccccc3)cnc3ccccc23)cc1`, the survival is 38% (active).
For the molecule `COc1nc(-c2ccccc2)ccc1-c1noc(-c2ccccc2Br)n1`, the survival was -1% (active).
Regarding `Cn1cc(CN(C(=O)Nc2ccc(Cl)c(Cl)c2)C2CCCCC2)c2ccccc21`, the survival is 51%.
On to `CCN(CC)c1cc(C)c2cc(NC(=O)/C=C/c3ccccc3Cl)ccc2n1`, for which the survival is 53%.
Take `Cc1ccc(NC(=O)CN(CCc2ccccc2)S(=O)(=O)c2ccccc2)c(C)c1`: the survival was 38% (active).
The same measure for `COc1cc(OC)cc(C(=O)NCC(c2cccs2)S(=O)(=O)c2ccc(F)c(C)c2)c1` (stereo not drawn): 100%; for `COC(=O)c1c(NC(=O)Cc2coc3ccc(C)cc23)sc2c1CCC2`: 59%; for `Cc1cc(C)nc(-n2nc(C)c3c2N(Cc2ccccc2F)C(=O)CC3c2ccc(Cl)cc2)n1` (stereo not drawn): 100%.
As to `Cn1c(=O)cc(SCC(=O)NCc2ccc(F)cc2)c2ccc(Cl)cc21`, the survival was 91%.
For `O=S(=O)(c1ccccc1)c1nc(-c2cccc(Cl)c2)oc1NCc1ccccc1`, the survival is 83%.
The value for `O=C(CCc1nc(-c2ccccc2F)no1)Nc1cccc(C(F)(F)F)c1` was 81%; that for `O=C(CC1Nc2ccccc2NC1=O)Nc1cccc2ccccc12` (stereo not drawn) was 93%.
For `COc1ccc(Nc2c3c(nc4ccc(NC(=O)c5cc(Cl)ccc5OC)cc24)CCCC3)cc1OC`, the survival is 70%.
As to `Cn1c(=O)c2c(nc(NCc3ccccc3)n2Cc2ccccc2Cl)n(C)c1=O`, the survival was 58%.
For the molecule `COc1cc(S(=O)(=O)N2CCCCC2C)c(OC)cc1Cl` (stereo not drawn), the survival was 114%.
The same measure for `O=C(NC1CCCC1)c1ccc2c(=O)n(Cc3ccccc3)c(SCc3ccccc3F)nc2c1`: 0% (active); for `CCC(C)n1c(=O)c2sccc2n2c(CCCC(=O)N3CCN(c4ccccc4)CC3)nnc12` (stereo not drawn): 89%; for `Cc1ccc(C(=O)c2cn(Cc3ccccc3F)c3cc4c(cc3c2=O)OCCO4)cc1`: 82%.
Consider `Cc1ccc(S(=O)(=O)c2nc(-c3ccco3)oc2SCC(C)C)cc1`, for which the survival was 48% (active).
With `COc1ccccc1N1CCN(C(=O)c2cc(-c3ccc(F)cc3)on2)CC1`, the survival was 46%.
`CCOC(=O)c1c(S(=O)(=O)N2CCCC(C(=O)Nc3cccc(C)n3)C2)c(C)n(C)c1C` (stereo not drawn): the survival was 87%.
With `Cc1ccc(OCCSc2nc(-c3ccccc3C)nc3cc(=O)[nH]n23)cc1Cl`, the survival is 106%.
As to `NC(=O)CSc1nnc(Cn2cnc3ccccc32)o1`, the survival is 79%.
With `Cc1cc(C)n(CCCO)c(=O)c1C#N`, the survival is 86%.
The same measure for `O=C(O)Cc1ccc(NC2(c3ccccc3)C(=O)c3ccccc3C2=O)cc1`: 73%; for `O=C(c1ccc2c(Cl)c3c(nc2c1)CCCC3)N1CCN(c2cccc(Cl)c2)CC1`: 65%; for `Cc1ccccc1CNC(=O)C(=O)NCC(c1ccco1)S(=O)(=O)c1ccccc1` (stereo not drawn): 92%.
Take `COC(=O)C1=NN(C(=O)c2cccc(OC)c2)C(C)(O)C1` (stereo not drawn): the survival is 104%.
On to `CCOCCCNC(=O)C(c1ccccc1)N(Cc1ccc2c(c1)OCO2)C(=O)c1ccc(NC(C)=O)cc1` (stereo not drawn), for which the survival was 51%.
On to `COc1ccc(CCNC(=O)CCn2c(=O)c3ccccc3n(Cc3ccc(Cl)cc3)c2=O)cc1OC`, for which the survival was 119%.
On to `CCOC(=O)c1cc(-c2ccc(C)cc2)n(CCC(=O)Nc2ccc(C(C)C)cc2)c1C`, for which the survival was 61%.
For the molecule `COc1ccc(/C=C\c2onc(C)c2S(=O)(=O)N2CCC(C(=O)Nc3cccc(OC)c3)CC2)cc1`, the survival is 97%.
`COc1ccccc1CNC(=O)CSc1ncc2c(n1)-c1cc(Cl)ccc1N(Cc1ccccc1)S2(=O)=O`: the survival was 80%.
The same measure for `CCCn1c(SCC(O)c2cccc(OC)c2)nc2ccccc21` (stereo not drawn): 84%; for `COc1ccc(O)c(-c2cn[nH]c2-c2cccs2)c1`: 89%; for `Cc1cccc(NC(=O)C(=O)NCC(c2cccnc2)N2CCc3ccccc3C2)c1C` (stereo not drawn): 86%.
With `Cc1cccc(S(=O)(=O)c2cn(Cc3ccccc3)c3cc(N4CCCCC4)c(F)cc3c2=O)c1`, the survival is 82%.
Turning to `Cc1ccc(-n2ncc(C(=O)NCCCN3CCN(C)CC3)c2C2CCN(C(=O)OC(C)(C)C)CC2)c(C)c1`, the survival was 105%.
In the case of `Cc1cccc(-c2nc(SCC(=O)Nc3cccc(C(F)(F)F)c3)n3[nH]c(=O)cc3n2)c1`, the survival was 0% (active).
With `O=C(CCNS(=O)(=O)c1cccc2nonc12)Nc1ccc(F)cc1`, the survival was 45% (active).
As for `CCCN(C(=O)c1cc2c(s1)-c1ccccc1OC2)c1ccccc1F`, the survival was -4% (active).
`CSCCC(NS(=O)(=O)c1cccs1)C(=O)Nc1ccc(C)c(Cl)c1` (stereo not drawn): the survival is 74%.
As to `COC(=O)c1ccccc1NC(=O)CCC(=O)N1CCOc2ccccc21`, the survival is 65%.
On to `Cc1ccc(CN(C(=O)COc2ccccc2[N+](=O)[O-])c2ccccn2)o1`, for which the survival was 69%.
